Data published in PubChem BioAssay AID588811 (Broad Institute, 2011).
Measured potencies and affinities stand elsewhere.

What follows are compounds tested against Dual specificity protein kinase CLK1 (Homo sapiens) (UniProt P49759) (assay: inhibition of human CLK1 activity – biochemical, cherry-picked samples, selectivity assay for Dyrk1A inhibitor project, dose response (AID 588811)). Conditions: recombinant CLK1, ADP-Glo luminescence, 2 h; series mostly up to 12 µM; activity change, negative = inhibition: at the top concentration;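 active means compounds lowering signal whose fitted half-maximal concentration is at most twice the top tested dose; inconclusive means flat curve with 30 to 70% inhibition, or poor fit; inactive means the rest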.
Sequence of Dual specificity protein kinase CLK1 (Homo sapiens) (P49759 whole entry, looked up): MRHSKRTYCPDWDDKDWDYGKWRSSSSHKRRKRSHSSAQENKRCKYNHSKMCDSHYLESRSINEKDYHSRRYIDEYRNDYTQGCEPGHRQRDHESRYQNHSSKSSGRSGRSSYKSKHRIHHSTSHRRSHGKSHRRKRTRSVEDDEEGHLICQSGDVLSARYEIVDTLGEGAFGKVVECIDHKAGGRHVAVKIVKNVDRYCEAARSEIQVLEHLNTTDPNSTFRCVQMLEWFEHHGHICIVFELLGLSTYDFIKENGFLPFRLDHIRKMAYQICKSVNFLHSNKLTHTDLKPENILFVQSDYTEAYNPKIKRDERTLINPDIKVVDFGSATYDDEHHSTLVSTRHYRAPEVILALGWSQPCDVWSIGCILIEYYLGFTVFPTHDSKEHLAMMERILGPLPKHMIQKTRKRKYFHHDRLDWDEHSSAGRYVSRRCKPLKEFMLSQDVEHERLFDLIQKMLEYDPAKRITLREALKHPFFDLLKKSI

Activity change, negative = inhibition, inactive:
COc1cccc(-c2sc3ccccc3c2-c2ccc(OCCN3CCCC3)cc2)c1 -9.56%, Clc1ccccc1-c1ccc2ncnc(NCc3ccc4c(c3)OCO4)c2c1 -3.63%, Clc1ccc(CNc2nccc(-c3ccc4cn[nH]c4c3)n2)cc1Cl -19.6%, CCCC(=O)Nc1nc(-c2ccc3c(c2)OCCO3)cs1 -24.5%, Clc1cc(Cl)cc(CNc2cc(-c3ccc4c(c3)OCO4)ncn2)c1 -20%, CC(=O)Nc1cccc(NC(=O)c2cc3ccccc3o2)c1 -17%, Clc1ccc(CNc2cc(-c3ccc4c(c3)OCO4)ncn2)cc1 -23.3%, N#Cc1c(C(F)(F)F)cc(-c2cccc(Cl)c2)[nH]c1=O -15.6%, Cc1ccnc(NC(=O)c2cccc(S(=O)(=O)N3CCN(c4ccccc4)CC3)c2)c1 -5.91%, Cc1noc(NS(=O)(=O)c2ccc(NC(=O)c3oc4ccc(F)cc4c3C)cc2)c1C -34%, COc1ccc2c(Cl)c(C(=O)NCc3ccco3)sc2c1 -35.8%, COCCNC(=O)c1ccc2c(c1)nc(C)n2-c1cccc(F)c1 -16.5%, Fc1cccc(Nc2nc(-c3ccncc3)nc3ccccc23)c1 -43.5%, N#CCSc1nc(Nc2ccc3c(c2)OCO3)c2ccccc2n1 -4.57%, Cc1c(-c2ccnc(NCc3ccc(Cl)cc3)n2)sc(=O)n1C -45%, COc1cccc(Nc2nc(NCCO)c3ccccc3n2)c1 -8.29% [at 1.35 µM], O=C(NCc1ccco1)c1sc2ccccc2c1Cl -12.3%
